Reference: ChEMBL document CHEMBL3988442, “University of Dundee, Small-Polar-MMV Screening Library” (2021)
Among all 48,000 compounds or so, about 13,000 (27%) showed an effect of 50% or more. This is one part of the list.

These compounds were tested on Wolbachia pipientis (assay: Anti-Wolbachia Cell-Based Screen). Details: 5 µM.
Type: functional
Parameters: scale not given: in the data most compounds retested in dose-response had high values

Going from `Cc1nc(C(C)(C)NCc2ncc(C3CC3)o2)sc1C` to `CCCN1CCC(Cc2noc(-c3[nH]cnc3C)n2)CC1`, the “Percent Effect” value rises from -9.268% to 95.32%.

Going from `CCc1ccc(CNc2ccccc2CN2CCC(O)CC2)o1` to `Cc1c(NCc2ccccc2C#N)cccc1S(=O)(=O)NC1CC1`, the “Percent Effect” value rises from -8.641% to 7.829%.

First: CCCn1cc(CNCC(c2ccc(C)s2)N2CCOCC2)cn1 (stereo not given)
Second: CC(C)(CNc1ccccc1S(=O)(=O)C(F)F)N1CCOCC1
The “Percent Effect” value of the first is higher: 19.75% for the first, 14.98% for the second.

First: COCC(=O)NC[C@]12COC[C@H]1CN(c1ncc(F)cn1)C2.O=C(O)C(F)(F)F
Second: COCC(=O)NC[C@]12COC[C@H]1CN(Cc1ccc3c(c1)OCO3)C2.O=C(O)C(F)(F)F
The “Percent Effect” value of the first is lower: -9.196% for the first, 110% for the second.

First: COCC(=O)NC[C@]1(O)CN(Cc2ccc3c(c2)OCCO3)C[C@H]1O
Second: CCC[C@H]1CN(Cc2ccc3c(c2)OCCO3)C[C@@H]1NC(=O)COC
The “Percent Effect” value of the first is higher: 114.3% for the first, -19.75% for the second.

Going from `CN(C)C[C@]12COC[C@H]1CN(Cc1ccc3c(c1)OCO3)C2.O=C(O)C(F)(F)F.O=C(O)C(F)(F)F` to `COc1ccc(CN2C[C@@H]3COC[C@]3(CN(C)C)C2)cc1.O=C(O)C(F)(F)F.O=C(O)C(F)(F)F`, the “Percent Effect” value falls from 103.2% to 3.897%.

Going from `CC(=O)N1CCN(Cc2ccc3c(c2)OCCO3)CC(O)C1` (stereo not given) to `COc1cccc(CCC2CCCN(C(C)=O)C2)c1` (stereo not given), the “Percent Effect” value falls from -5.239% to -117.1%.

Compared with `COc1ccc(CC(=O)N2C[C@@H]3COC[C@]3(CN(C)C)C2)cc1.O=C(O)C(F)(F)F`, `COc1ccc(CCC2CCCCN2)cc1.Cl` (stereo not given) is higher in “Percent Effect” value: 1.592% for the first, 100.4% for the second.

Compared with `O[C@H]1[C@H](NCCc2ccccn2)c2ccccc2C12CCNCC2`, `O=C(c1cnc(Nc2ccccc2)nc1)N1CCC2(CCNCC2)CC1` is lower in “Percent Effect” value: 4.411% for the first, 2.873% for the second.

First: CCC(CC)N(Cc1ccc2c(c1)OCO2)C(=O)c1ccc(=O)n(C)c1
Second: COc1ccc(C2CCCN2C(=O)c2ccc(=O)n(C)c2)cc1OC (stereo not given)
The “Percent Effect” value of the first is higher: -1.967% for the first, -4.846% for the second.

Compared with `CN(Cc1ccco1)Cc1cncc2c1CCN(c1ncccn1)C2.Cl.Cl`, `Cc1cnc(N2CCc3c(CN(C)Cc4ccco4)cncc3C2)nc1` is higher in “Percent Effect” value: 2.734% for the first, 78.05% for the second.

Compared with `CN(Cc1cn2c(n1)CN(C(N)=O)CC2)Cc1ccco1`, `Cc1ccc(N2CCc3c(CN(C)Cc4ccco4)cncc3C2)nn1.Cl.Cl` is higher in “Percent Effect” value: 9.855% for the first, 99% for the second.

Compared with `CC(=O)Nn1c(C)cc(CN2CCC(C(=O)N3CCCC3)CC2)c1C`, `CC1CCN(CC2CCN(C(=O)c3c[nH]c4ncccc34)CC2)CC1` is lower in “Percent Effect” value: 13.77% for the first, -10.12% for the second.

Compared with `O=C(c1cnccn1)N1CCC2(CC1)C(=O)NCC2c1ccccc1` (stereo not given), `O=C(O)C(F)(F)F.O=C(c1cnccn1)N1CCN2C[C@H](OCc3ccccc3)C[C@H]2C1` is higher in “Percent Effect” value: -11.37% for the first, 0.9926% for the second.

First: Cc1cccnc1C(=O)N1CCC(Cc2cnc3[nH]ccc3c2)CC1
Second: O=C(c1ccccn1)N1CCC(Cc2cnc3[nH]ccc3c2)CC1
The “Percent Effect” value of the first is lower: 75.79% for the first, 136.1% for the second.

Compared with `O=C(c1ccncc1)N1CCC(Cc2cnc3[nH]ccc3c2)CC1`, `O=C(c1cnccn1)N1CCC(Cc2cnc3[nH]ccc3c2)CC1` is lower in “Percent Effect” value: 127.1% for the first, 109.1% for the second.

First: CCn1c(C2CCN(C(=O)c3ccc4cc[nH]c4c3)CC2)n[nH]c1=O
Second: Cc1cccc(C(=O)N2CCC(Cc3cnc4[nH]ccc4c3)CC2)n1
The “Percent Effect” value of the first is higher: 3.076% for the first, -6.998% for the second.

Compared with `O=C(c1cncs1)N1CCC(Cc2cnc3[nH]ccc3c2)CC1`, `O=C(c1cnco1)N1CCC(Cc2ccc3ncccc3c2)CC1` is higher in “Percent Effect” value: 101.1% for the first, 111% for the second.

Going from `CCCc1nnsc1C(=O)NCC1CCN(C(=O)c2ccncc2)CC1` to `O=C(CCC1CCN(C(=O)c2cnco2)CC1)NCc1cccc(Cl)c1`, the “Percent Effect” value rises from 2.794% to 11.71%.

Compared with `CC(C)CC(=O)N1CCN(c2cc(N(C)C)cnn2)CC1`, `CCc1nc(CN2CCCN(C(=O)COC(C)C)CC2)cs1` is higher in “Percent Effect” value: 10.83% for the first, 23.5% for the second.

Going from `CCC(C(=O)NCc1ccncc1)N(c1ccc(OC)cc1)S(C)(=O)=O` (stereo not given) to `Cc1ccc(OCC(=O)NS(=O)(=O)Cc2ccccc2)cc1`, the “Percent Effect” value rises from -7.147% to 1.419%.

Compared with `O=C(NCc1nc(NC2CCCC2)c2cc(Cl)ccc2n1)c1cncs1`, `O=C(COc1ccc(Cl)cc1)NCc1nncn1C1CC1` is lower in “Percent Effect” value: -2.993% for the first, -10.37% for the second.

First: CC(C(=O)Nc1cnn(CC(N)=O)c1)c1ccc(Cl)s1 (stereo not given)
Second: CC(Oc1cccc(Cl)c1)C(=O)Nc1cnn(CC(=O)NC2CC2)c1 (stereo not given)
The “Percent Effect” value of the first is lower: -7.657% for the first, 3.95% for the second.

Compared with `O=C(O)c1cc2c(nc1O)CC(c1cccc(Cl)c1)CC2=O` (stereo not given), `CN1CC(NC(=O)CCOc2cccc(Cl)c2)CC1=O` (stereo not given) is lower in “Percent Effect” value: 8.981% for the first, -1.154% for the second.

Going from `O=C(c1cnco1)N1CCCC(Cc2cccc3ncccc23)C1` (stereo not given) to `Cc1cnn(C2CCCN(C(=O)c3cnc4ccccc4n3)C2)c1` (stereo not given), the “Percent Effect” value rises from -11.15% to -3.195%.

Compared with `O=C(O)C(F)(F)F.O=S1(=O)NC[C@H]2CCN(Cc3ccccc3)CC[C@H]21`, `CCCC(C(=O)NC1CCN(S(C)(=O)=O)CC1)c1ccccc1` (stereo not given) is lower in “Percent Effect” value: -3.468% for the first, -7.418% for the second.

Going from `Cc1cc(C)c(CNC(=O)NCCNc2ccccn2)c(=O)[nH]1` to `CC(=O)NCCNC(=O)Nc1ccc(C)cc1OCc1ccccc1`, the “Percent Effect” value falls from 9.095% to -17.41%.

Going from `Cc1ccc(-n2cc(C(=O)N3CCCC(n4cccn4)C3)nn2)cc1` (stereo not given) to `O=C(c1cn(-c2ccc(F)cc2)nn1)N1CCCC(n2cccn2)C1` (stereo not given), the “Percent Effect” value rises from 117.4% to 123%.

Compared with `Cc1cnn(C2CCCN(C(=O)c3cn4ccccc4n3)C2)c1` (stereo not given), `Cc1cnn(C2CCCN(C(=O)c3cn(-c4ccccc4)nn3)C2)c1` (stereo not given) is higher in “Percent Effect” value: 104.2% for the first, 117.4% for the second.

Compared with `Cc1cnn(C2CCCN(C(=O)c3cc(-c4ccco4)[nH]n3)C2)c1` (stereo not given), `Cc1cnn(C2CCCN(C(=O)c3cc[nH]n3)C2)c1` (stereo not given) is lower in “Percent Effect” value: 10.35% for the first, -3.499% for the second.

Going from `Cc1cccc(-n2cc(C(=O)N3CCCC(n4ccnc4)C3)nn2)c1` (stereo not given) to `Cc1cccc(-n2cc(C(=O)N3CCCC(n4cccn4)C3)nn2)c1` (stereo not given), the “Percent Effect” value falls from 7.382% to 4.017%.

Going from `Cc1cnn(C2CCCN(C(=O)c3cc(-c4ccccc4C)n[nH]3)C2)c1` (stereo not given) to `Cc1nn(-c2ccccc2)cc1C(=O)N1CCCC(n2cccn2)C1` (stereo not given), the “Percent Effect” value rises from -3.414% to 7.584%.

First: O=C(c1ccn(-c2cccc(F)c2)n1)N1CCCC(n2cccn2)C1 (stereo not given)
Second: O=C(c1cn(-c2ccccc2)nn1)N1CCCC(n2cccn2)C1 (stereo not given)
The “Percent Effect” value of the first is lower: 0.279% for the first, 123.4% for the second.

Compared with `CCSc1ccc(C(=O)Nc2c(C)nn(C(C)C)c2C)cn1`, `CC(C)c1noc([C@@H]2Cc3[nH]cnc3CN2C(=O)Nc2ccccc2)n1` is lower in “Percent Effect” value: 10.44% for the first, 2.136% for the second.

Going from `COCCN(C)CC1CCCN1S(=O)(=O)c1cc(C)oc1C` (stereo not given) to `CCCNC(=O)c1ccc(S(=O)(=O)NCC2(COC)CCCC2)cc1`, the “Percent Effect” value rises from 0.4223% to 10.08%.

First: Cc1ncsc1CCN(C)Cc1cc2n(n1)CCN(Cc1ncc[nH]1)C2
Second: CCCN1CCC(Cc2noc(-c3cc4cccnc4nc3C)n2)CC1
The “Percent Effect” value of the first is lower: 0.3121% for the first, 109.3% for the second.

Going from `O=C(c1ccc(N2CCCC2)nn1)N1CCCC(n2cccn2)C1` (stereo not given) to `Cc1cccc(N2CCN(Cc3nc(CC4CC4)no3)CC2)n1`, the “Percent Effect” value falls from 6.785% to -32.1%.

Compared with `Cc1nc(CNC(C)c2ccc(OCC(=O)NC3CC3)cc2)cs1` (stereo not given), `Cc1ccc(OCC(=O)NC2CCN(S(C)(=O)=O)CC2)cc1` is higher in “Percent Effect” value: 11.98% for the first, 137.9% for the second.

Compared with `Cc1ccc(C(=O)N2CCc3ncccc3C2)cc1N1CCNC1=O`, `CS(=O)(=O)N1CCC(NC(=O)COc2ccc3ccccc3c2)CC1` is higher in “Percent Effect” value: 0.3953% for the first, 103.7% for the second.

Compared with `Cc1cn(CC(=O)NC2CCN(S(C)(=O)=O)CC2)c2ccccc12`, `CCn1cc(C(=O)NC2CCN(S(C)(=O)=O)CC2)c2ccccc21` is higher in “Percent Effect” value: -0.9919% for the first, -0.7206% for the second.

First: CS(=O)(=O)N1CCC(NC(=O)COc2cccc(Cl)c2)CC1
Second: CS(=O)(=O)N1CCC(NC(=O)COc2ccc(Cl)cc2)CC1
The “Percent Effect” value of the first is higher: 141.5% for the first, 131.2% for the second.

First: CC(C)c1nccn1C(C)C(=O)NC1CCN(S(C)(=O)=O)CC1 (stereo not given)
Second: CC(CS(C)(=O)=O)N(C(=O)CCc1ccsc1)C1CC1 (stereo not given)
The “Percent Effect” value of the first is higher: -4.449% for the first, -7.747% for the second.

Compared with `CN1CCC(Cc2noc(-c3cccc(Oc4ncccn4)c3)n2)CC1`, `COc1cccc(-c2n[nH]cc2-c2nc(CC3CCN(C)CC3)no2)c1` is lower in “Percent Effect” value: 7.717% for the first, -18.5% for the second.

Going from `CCCN1CCC(Cc2noc(-c3ncccc3C)n2)CC1` to `CCCN1CCC(Cc2noc(-c3cccnc3OC)n2)CC1`, the “Percent Effect” value rises from 80.84% to 111%.

Going from `CN1CCC(Cc2noc(CC3CC3)n2)CC1` to `CCCN1CCC(Cc2nc(CN3CCN(C)CC3)no2)CC1`, the “Percent Effect” value falls from 7.965% to -14.74%.

Compared with `NC(=O)CCn1ccc(NC(=O)C2(c3ccc(F)cc3)CCC2)n1`, `CS(=O)(=O)c1ccc(-c2cc(O)cc(CCC3CCCCN3)c2)cc1` (stereo not given) is higher in “Percent Effect” value: -29.44% for the first, -20.81% for the second.

Going from `COc1ccc(N(Cc2ccco2)C(=O)COC(C)C)cc1F` to `COc1ccc(CCNC(=O)NC2CCCC2)cc1OC`, the “Percent Effect” value rises from -7.109% to 1.175%.

First: Oc1cc(CCC2CCCCN2)cc(-c2ccncc2)c1 (stereo not given)
Second: Oc1cc(CCC2CCCCN2)cc(-c2cccnc2)c1 (stereo not given)
The “Percent Effect” value of the first is higher: 23.52% for the first, 13.71% for the second.

Compared with `COc1ccc(CCC2CCCCN2)cc1OC` (stereo not given), `COc1cccc(CCC2CCCCN2)c1` (stereo not given) is lower in “Percent Effect” value: 89.4% for the first, 69.8% for the second.

Compared with `O=c1cc(-c2cc(O)cc(CCC3CCCCN3)c2)cc[nH]1` (stereo not given), `O=C(NCc1ccncc1)N1CCSCC1CCO` (stereo not given) is lower in “Percent Effect” value: 29.58% for the first, -7.144% for the second.
